Laboratory results from PubChem BioAssay (NCI).
Compounds without any hit were thinned out: in the full panel of roughly 83,000, 20% have a hit.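 Single-concentration screen, 48 h exposure, 96-well plates. Endpoint: percent growth. Below 10 = active.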 Activity calls are given as the source filed them.

Each molecule was assayed on RPMI-8226 leukemia (assay: NCI-60 one-dose screen, 48 h (100 = growth as untreated, 0 = no growth, -100 = all killed)). Settings: 10 µM unless noted.

SMILES | growth
Cc1cc(C)n(C(=O)c2nn(-c3ccc(Cl)cc3)cc2O)n1 | -0.413% (active)
C[n+]1ccc(Nc2ccc(NC(=O)c3ccc(Nc4cc[n+](C)c5ccc(N)cc45)cc3)cc2)cc1 | 68.1% (inactive)
COc1ccc(-c2nnc(COc3ccc(NC(=O)Nc4cc(C(F)(F)F)cc(C(F)(F)F)c4)cc3F)o2)cc1 | -25.8% (active)
O=C1c2ccccc2-c2c1nc1ccccc1[n+]2[O-] | 106% (inactive)
Oc1ccccc1/C=N\Nc1ccccc1 | 43.7% (inactive)
O=C(O)c1ccc(NC(=O)c2ccc(Nc3ccnc(C(F)(F)F)c3)cc2)cc1 | 98.3% (inactive)
CSc1nnc(C2=CC(=O)c3ccccc3C2=O)n1-c1ccccc1 | 72.2% (inactive)
COC(=O)[C@]12CC[C@@H](C)[C@H](C)[C@@H]1C1=CC[C@@H]3[C@@]4(C)C=C(O)C(=O)[C@@]5(C)COC(=C54)C[C@@]3(C)[C@]1(C)CC2 | -56.5% (active)
O=C(Nc1cccc2ccccc12)c1cc2c(cc1Br)OCO2 | 66.1% (inactive)
COc1ccc(OC)c(NC(=O)c2cc3oc4ccccc4c3cc2O)c1 | 53.4% (inactive)
COc1ccc2[nH]cc(/C=C3/C(=O)Nc4ccc(Cl)cc43)c2c1 | 54% (inactive)
O=c1[nH]c(=O)n(C2CC(O)C(CO)O2)cc1C(F)(F)F (centres undefined) | -23% (active)
CN1CCN(Cc2ccc(NC(=O)c3[nH]ncc3Nc3ccnc4ccnn34)cc2)CC1 | 111% (inactive)
Nc1cc(Cl)c(S(N)(=O)=O)cc1S(N)(=O)=O | 122% (inactive)
